The structures appear in SMILES notation.

The subject of the test is Inhibin beta A chain (activin A). Briefly: small molecules binding activin A – biochemical, small-molecule microarray, 635 nm fluorescence scan, primary screen (AID 1107).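 Also: mouse activin A protein probed at 4.33 µg/mL on printed slides; score merges bound-protein fluorescence near 667 nm with spot signal-to-noise.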 The note with it: INHBA, higher = more signal.
The compound `CCOC(=O)C[C@H]1[C@H](OC(=O)Cc2ccc3c(c2)OCO3)[C@@H](NC(=O)C2CCCCC2)c2cc(OCCCO)ccc2N1C(=O)c1ccccc1` displayed a composite z-score of 0.193. Under `COCCCNC(=O)[C@@]1(CCC(=O)OC(C)(C)C)N=C(c2ccc(OCCCO)cc2)O[C@H]1c1ccccc1N=[N+]=[N-]` stands 0.739; under `[N-]=[N+]=Nc1ccccc1C[C@]1(C(=O)NCC(O)CO)COC(c2ccc(OCCCO)cc2)=N1` (stereo not given in full), 1.16.

The compound `CCCC[C@@H](O)C1=C(COC)C[C@H]2C(=O)N(C)C(=O)[C@H]2[C@H]1CO` showed a composite z-score of 0.581. The value for `CCCCCCc1nc(Cc2cc(OC)c(OC)c(OC)c2)cc2c1[Si](C(C)C)(C(C)C)OC2` was 0.881.

The record behind these values is PubChem BioAssay.
